SMILES strings stand for the structures. The campaign covered roughly 310,000 compounds. About 14,000 (4.5%) showed an effect of 50% or more. Effects have a minus sign here. For the sample, strong results were picked, then their nearest neighbours and some compounds at random.
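Note: peak tail current of the secondary pulse compared with the same well before compound.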

In the assay the target is human ether-à-go-go-related gene (hERG) potassium channel (human, UniProt Q12809). The assay is described as follows: primary screen, population patch clamp on CHO cells stably expressing hERG; higher = less effect of the substance.
human ether-à-go-go-related gene (hERG) potassium channel, sequence (Q12809 whole entry, looked up): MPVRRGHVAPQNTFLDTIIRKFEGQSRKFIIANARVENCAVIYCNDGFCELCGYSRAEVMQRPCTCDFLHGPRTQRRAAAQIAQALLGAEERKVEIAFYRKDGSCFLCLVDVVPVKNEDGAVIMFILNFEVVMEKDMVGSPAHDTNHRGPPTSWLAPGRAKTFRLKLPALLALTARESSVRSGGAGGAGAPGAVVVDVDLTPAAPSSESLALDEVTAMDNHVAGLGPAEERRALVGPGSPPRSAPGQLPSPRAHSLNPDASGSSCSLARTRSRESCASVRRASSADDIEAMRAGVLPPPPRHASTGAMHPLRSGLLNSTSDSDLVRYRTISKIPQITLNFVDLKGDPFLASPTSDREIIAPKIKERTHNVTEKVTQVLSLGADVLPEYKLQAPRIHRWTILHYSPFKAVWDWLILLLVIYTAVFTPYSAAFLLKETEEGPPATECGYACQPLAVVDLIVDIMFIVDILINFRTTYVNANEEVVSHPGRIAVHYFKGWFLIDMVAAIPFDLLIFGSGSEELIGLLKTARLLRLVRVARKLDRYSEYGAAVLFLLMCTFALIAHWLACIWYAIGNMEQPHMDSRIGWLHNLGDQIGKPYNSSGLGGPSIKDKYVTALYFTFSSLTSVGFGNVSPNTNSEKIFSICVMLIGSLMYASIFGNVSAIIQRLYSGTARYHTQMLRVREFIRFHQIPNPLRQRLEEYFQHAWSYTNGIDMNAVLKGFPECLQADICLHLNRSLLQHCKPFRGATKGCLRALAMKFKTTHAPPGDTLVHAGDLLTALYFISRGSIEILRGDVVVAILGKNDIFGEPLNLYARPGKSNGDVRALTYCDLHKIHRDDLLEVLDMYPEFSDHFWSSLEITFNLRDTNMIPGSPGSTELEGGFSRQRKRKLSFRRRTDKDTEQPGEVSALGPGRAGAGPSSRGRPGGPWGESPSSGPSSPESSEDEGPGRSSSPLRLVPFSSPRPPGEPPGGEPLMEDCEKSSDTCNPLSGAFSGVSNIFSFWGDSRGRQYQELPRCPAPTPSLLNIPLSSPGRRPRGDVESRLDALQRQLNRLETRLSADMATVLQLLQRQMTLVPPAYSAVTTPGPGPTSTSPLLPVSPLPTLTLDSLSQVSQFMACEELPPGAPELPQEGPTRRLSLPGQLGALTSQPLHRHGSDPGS
Consider `CCCn1c2ccccc2c2nnc(SCC(=O)Nc3cc(C)on3)nc21`, for which the “hERG current change (%, negative = inhibition) at 10uM” value is listed as -0.11%.
The same measure for `CCOC(=O)CSc1nnc(CNC(=O)c2ccccc2OC)n1-c1ccc(OC)cc1`: -28.8%; for `CCN(C(=O)COC(=O)c1cc(-c2cccc3ccccc23)nc2ccccc12)C1CCS(=O)(=O)C1` (stereo not drawn): -6.23%.
Take `Cn1c(SCCOc2ccc(F)cc2)nnc1-c1ccncc1`: the “hERG current change (%, negative = inhibition) at 10uM” value is recorded as -44.4%.
`CCC(=O)N1CCN(c2ccccc2NC(=O)Cc2ccccc2)CC1`: the “hERG current change (%, negative = inhibition) at 10uM” value amounted to -29.1%.
As for `COc1ccc(CCN(C)C2CCCN(C(=O)Cn3cccn3)C2)cc1OC` (stereo not drawn), the “hERG current change (%, negative = inhibition) at 10uM” value is given as -6.28%.
Turning to `N#Cc1ccc(OCC(=O)N2CCN(S(=O)(=O)c3ccc(Cl)s3)CC2)cc1`, the “hERG current change (%, negative = inhibition) at 10uM” value is given as -69.5%.
The figure for `Cc1ccn2cc(CCNC(=O)c3ccc(Br)o3)nc2c1` is -57.5%.
The figure for `C=CCn1c(SCC(=O)c2ccc(NS(=O)(=O)c3ccccc3)cc2)nnc1-c1cccs1` is -19.5%; for `O=C(Nc1ccc(CN2CCOCC2)cc1)c1ccc(Br)cc1` it is 3.54%; for `CCOC(=O)C1(CCOc2ccccc2)CCN(Cc2cccc(O)c2)CC1` it is -63.1%.
`O=C(C1CC1)N1CCN(C(c2ccccc2)c2ccccc2)CC1`: the “hERG current change (%, negative = inhibition) at 10uM” value is 6.33%.
On to `CCN(CC(=O)Nc1ccc2c(c1)OCO2)CC(=O)Nc1ccccc1C(F)(F)F`, for which the “hERG current change (%, negative = inhibition) at 10uM” value is reported as -14.4%.
The same measure for `Cc1ccc(-c2nc(CN3CCCCC3c3cccc(F)c3)c(C)o2)o1` (stereo not drawn): 44.7%; for `Cc1cc(C)nc(-n2nc(C)c3c(C(F)F)cc(C)nc32)n1`: 15.3%; for `Cc1cccc(-c2nc3c(c(SCC(=O)N4CCOCC4)n2)Cc2c(CO)cnc(C)c2O3)c1`: 5.78%.
The figure for `O=C(CN(Cc1ccccc1)C(=O)c1ccc2c(c1)OCCO2)NCc1ccc2c(c1)OCO2` is -59%.
The figure for `CN(Cc1cccs1)C(=O)c1cc(S(=O)(=O)N2CCOCC2)ccc1N1CCCC1` is -27.1%; for `CC(NCC1(N2CCOCC2)CCCCC1)C(=O)N1CCc2ccccc21.O=C(O)C(=O)O` (stereo not drawn) it is -5.73%.
On to `O=C(N1CCCC1)N1CCN(S(=O)(=O)c2ccccc2)CC1`, for which the “hERG current change (%, negative = inhibition) at 10uM” value is 7.18%.
The same measure for `O=[N+]([O-])c1ccc(N2CCN(CCOCCO)CC2)c([N+](=O)[O-])c1`: -45.6%; for `Cc1oc(S(=O)(=O)N2CCCC2)cc1C(=O)Nc1ccccc1`: 7.38%; for `CCOc1ccccc1Nc1nnc(SCC(=O)Nc2cc(C)on2)s1`: 6.14%.
For `COc1ccc2nc(NC(=O)c3cc(S(=O)(=O)N4CCOCC4)ccc3C)sc2c1`, the “hERG current change (%, negative = inhibition) at 10uM” value is given as 1.72%.
With `COc1ccc(C(=O)CN2CCN(S(=O)(=O)c3cccc([N+](=O)[O-])c3)CC2)cc1`, the “hERG current change (%, negative = inhibition) at 10uM” value is recorded as -112%.
On to `COc1ccc(C(=O)NC(C)C2CC3CCC2C3)cc1` (stereo not drawn), for which the “hERG current change (%, negative = inhibition) at 10uM” value is 2.42%.
The figure for `CC(=O)Nc1ccc(NC(=O)c2c(-c3ccccc3)noc2C)cn1` is 15.9%; for `COc1ccc(-c2n[nH]c(=S)n2-c2ccc(C)cc2C)cc1` it is 19.5%; for `COC(=O)C1=C(C(=O)OC)[C@@H]2N(C)c3ccccc3[C@@]23C[C@@H](C(=O)OC)N=C3N1` it is -2.81%.
As to `CCc1c(C)nc(N)n2c(SCC(=O)Nc3ccccc3)nnc12`, the “hERG current change (%, negative = inhibition) at 10uM” value is reported as 12.5%.
The same measure for `CCc1ccc(/C=N/NC(=O)c2nnn(-c3nonc3N)c2CN2CCOCC2)cc1`: -11.6%.
The same measure for `O=C(Nc1nnc(-c2ccco2)o1)c1cccc(N2C(=O)CCC2=O)c1`: 7.91%; for `COC(=O)c1ccc(NS(=O)(=O)c2ccc(-c3cc(C)no3)s2)cc1`: 10.5%; for `CC(C)C(=O)N1CCN(c2ccccc2NC(=O)c2cc([N+](=O)[O-])ccc2N2CCOCC2)CC1`: -67.2%.
As for `CCOc1ccc(C(C)(C)C)cc1S(=O)(=O)Nc1ccncc1`, the “hERG current change (%, negative = inhibition) at 10uM” value is listed as 17%.
The figure for `OCC1(Cc2ccccc2)CCCN(Cc2cn[nH]c2-c2ccccc2)C1` (stereo not drawn) is -16.4%.
Turning to `O=C(CN1CCC(O)(c2ccc(F)cc2)CC1)NCc1ccc(F)cc1`, the “hERG current change (%, negative = inhibition) at 10uM” value is given as -34.2%.
Consider `O=C(Oc1cccc(-n2cnnn2)c1)c1ccco1`, for which the “hERG current change (%, negative = inhibition) at 10uM” value was 6.57%.
In the case of `CCOc1ccc(N2C(=O)CC(NC3CCN(C(=O)c4cccs4)CC3)C2=O)cc1` (stereo not drawn), the “hERG current change (%, negative = inhibition) at 10uM” value stood at -24.7%.
The same measure for `Cc1ccccc1C(=O)Nc1ccnn1C1CCN(CCCc2ccccc2)CC1`: -78.4%; for `CC(C)(C)n1nnnc1SCC(=O)Nc1nn(-c2ccccc2)nc1C(N)=O`: 9.33%; for `Cc1ccc(C(=O)c2cc([N+](=O)[O-])ccc2N2CCCCC2)cc1C`: 6.24%.
The same measure for `Cn1c(N=Nc2ccccc2)nc2ccccc21`: 4.08%; for `CCOc1ccccc1NC(=O)N1CCC(n2nnc3cc(C)ccc32)CC1`: -53.9%.
The figure for `O=C(NC1CCCC1)C(=O)N(Cc1cccnc1)C(C(=O)NCC1CCCO1)c1ccco1` (stereo not drawn) is 38.2%.
Turning to `CCN(CC)P(=O)(Nc1ccc(Br)cc1)c1c(C)nn(CCC#N)c1NC(=O)c1ccc(Cl)cc1` (stereo not drawn), the “hERG current change (%, negative = inhibition) at 10uM” value came out at 7.19%.
The figure for `CCOc1cccc(-c2nn3c(-c4cc(C)[nH]n4)nnc3s2)c1` is -58.2%; for `CCn1c(SCC(=O)OC)nnc1C1CCCCC1` it is 6.57%.
The figure for `Cn1c(CS(=O)Cc2c(Cl)cccc2Cl)nnc1SCc1c(Cl)cccc1Cl` (stereo not drawn) is -45.1%; for `COc1ccc(N(C(=O)c2ccc(F)cc2)C2=CC3CCC(C2)N3C)cc1.Cl` (stereo not drawn) it is -71.5%; for `O=C(Cn1nc(-c2ccccc2)c2ccccc2c1=O)NN1CCOCC1` it is 5.24%.
The same measure for `COC(=O)c1cccc([N+](=O)[O-])c1CN1CCCC(C(N)=O)C1` (stereo not drawn): 18.4%; for `COC(=O)CSc1ccsc1C(=O)O`: 5.72%.
For `CCOCCCNC(=S)N1C2CCC1CC(NC(=O)NC1CCCCC1)C2` (stereo not drawn), the “hERG current change (%, negative = inhibition) at 10uM” value amounted to 1.88%.
`Cc1cccc(C(=O)NCCCNC(=O)c2cccc(C)c2)c1`: the “hERG current change (%, negative = inhibition) at 10uM” value is -3.67%.
The figure for `COc1ccc(C/C(O)=C(\C#N)c2nc3ccccc3s2)cc1` is 11.6%.
Regarding `COc1cc(/C=C2\CCC(C3CCCC3)C2=O)cc(OC)c1OC` (stereo not drawn), the “hERG current change (%, negative = inhibition) at 10uM” value is on record as 9.98%.
For the molecule `COc1ccc(Nc2ncnc3c2c(C)c(C)n3CCCN(C)C)cc1`, the “hERG current change (%, negative = inhibition) at 10uM” value is -32.7%.
As to `Nc1c(-c2cccc(Cl)c2)cnc2c(-c3ccccc3)cnn12`, the “hERG current change (%, negative = inhibition) at 10uM” value is listed as 13.9%.
As to `O=C(CCN1CCN(c2ccccc2)CC1)Nc1ccccc1`, the “hERG current change (%, negative = inhibition) at 10uM” value is listed as -22.9%.
As for `Cc1ccc(CN2CCN(/N=C/c3ccc(C)s3)CC2)c(C)c1`, the “hERG current change (%, negative = inhibition) at 10uM” value is listed as -5.96%.
The same measure for `Fc1ccccc1CNc1ncnc2sccc12`: 11.9%.
Regarding `COc1ccc(N(C(=O)c2cnsn2)C(C(=O)NC2CCCCC2)c2ccncc2)cc1` (stereo not drawn), the “hERG current change (%, negative = inhibition) at 10uM” value stood at -26.7%.
The figure for `CCc1nc(Nc2ccncc2)c2oc3ccccc3c2n1.Cl` is -58.5%.
The same measure for `O=S(=O)(NCC(c1cccnc1)N1CCN(Cc2ccccc2)CC1)c1cc(F)ccc1F` (stereo not drawn): -69.1%; for `O=C(Nc1ccccc1N1CCN(C(=O)c2ccccc2)CC1)c1cc(Br)ccc1Cl`: -55.6%; for `Cc1c(NC(=O)Cc2ccccc2)cccc1C(=O)NN1C(=O)c2ccccc2C1=O`: -10.2%.
The figure for `O=C(CSc1nc2ccccc2c(=O)[nH]1)N1CCN(c2ccccc2F)CC1` is 9.44%.
`CSc1ncccc1C(=O)OCC(=O)c1ccccc1`: the “hERG current change (%, negative = inhibition) at 10uM” value is reported as 35%.
The figure for `Cc1cc(C)cc(NC(=O)N2CCCC2C(=O)Nc2ccc(-n3cnnn3)cc2)c1` (stereo not drawn) is -54.1%; for `CCOC(=O)C1(CCOc2ccccc2)CCN(Cc2ccc(OCCO)cc2)CC1` it is -77.9%.
As to `COc1ccc(NC(=S)NC(=O)C2CCC2)cc1`, the “hERG current change (%, negative = inhibition) at 10uM” value is given as 7.29%.
Regarding `O=C(CN1CCN(Cc2ccccc2)CC1)Nc1ccccc1`, the “hERG current change (%, negative = inhibition) at 10uM” value came out at -26.9%.
The figure for `COc1cccc(-c2nn(-c3ccccc3)cc2C(=O)O)c1` is 1.11%; for `O=C(NCc1ccco1)C(=O)c1cn(CC(=O)N2CCCCC2)c2ccccc12` it is 19.3%; for `O=C(COC(=O)C1CC1)Nc1nc(-c2ccc(F)c(F)c2)cs1` it is 4.93%.
Turning to `O=C(c1sccc1Br)N1CCN(Cc2ccc3c(c2)OCO3)CC1`, the “hERG current change (%, negative = inhibition) at 10uM” value is reported as -11%.
The figure for `O=C(NN=C1CCN(Cc2ccccc2)CC1)c1ccccc1` is 7.78%; for `CCN1CCN(c2cc(C)nc(-c3ccccc3O)n2)CC1` it is -58.9%.
As for `COc1ccc(C(CNC(=O)COc2cc(C)ccc2Cl)N2CCCCC2)cc1` (stereo not drawn), the “hERG current change (%, negative = inhibition) at 10uM” value is reported as 1.57%.
The same measure for `CCN(CC)S(=O)(=O)c1cccc(NC(=O)c2cncc(Br)c2)c1`: -69.9%; for `CCC1Oc2ccc(C)cc2N(CC(=O)NCCCN2CCN(Cc3ccccc3)CC2)C1=O` (stereo not drawn): -53.9%; for `CC1CC(C)(C)CC(=O)C1C(=O)c1ccccc1` (stereo not drawn): 16.4%.
The figure for `CCc1ccc(NS(=O)(=O)c2ccc3[nH]cc(C(=O)NCC4CCCO4)c(=O)c3c2)cc1` (stereo not drawn) is 15.4%; for `O=C(OC(C(=O)NCc1ccco1)c1ccc(Cl)cc1)c1cccs1` (stereo not drawn) it is 17.6%.
The figure for `Cc1cccc(N2CCC(N3CCN(C4CCCCC4)C(CCO)C3)CC2)c1C` (stereo not drawn) is -42.7%.
Consider `Cc1cc(N2CCN(S(=O)(=O)c3ccccc3)CC2)nc2c(C)cccc12`, for which the “hERG current change (%, negative = inhibition) at 10uM” value is on record as 23.1%.

Source of the values: paper PMC4336329 (PLoS ONE, 2015).
